# Sampled rows, rich in hits. Any-hit rate of the full collection: about 2.8%.
# Shn3 3UTR inh: inhibitors of Schnurri-3 3'UTR reporter in osteoblasts. 0.52% of 360,000 active. inhibition, % at 12.5 µM. Clone20 osteoblast Shn3 3'UTR firefly luciferase, 24 h;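 active = mean inhibition of at least 75% with every replicate also reaching 75%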;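 also: 0% = median of neutral control wells and 100% = pilot-screen positive control compound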
# KKLEB tox: counter-screen for CF NF-kB inhibitors: cytotoxicity; KKLEB CF airway cells viability, ATPlite luminescence, overnight; stronger effect = lower value; cells stimulated with P. aeruginosa culture filtrate; 0.36% of 360,000 active; AID 602141; activity change (cytotoxicity), % at 5 µM;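 active = corrected activity change at or below -50% at 5 µM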
# Peg3 promoter: Peg3 promoter activity inhibition | HeLa PEG-Prom luciferase reporter, luminescence, overnight | inhibition, % at 20 µM | 1.7% of 360,000 active;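 active = inhibition of at least 50% at 20 µM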
# TRPM1 prom inh: MITF TRPM1 promoter inhibition in SK-MEL-5 cells; AID 488899; 0.83% of 330,000 active; inhibition, % at 12.5 µM; SK-MEL-5 TRPM1 promoter luciferase, 24 h;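 active = mean inhibition across replicates of 60% or more, whatever share of single replicates reaches that level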
# CF NFkB inh: cystic fibrosis NF-kB activation inhibition. KKLEB NF-kB-GFP reporter, PAF-induced, GFP fluorescence overnight. inhibition, % at 5 µM. 0.86% of 360,000 active;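 active = at least 50% inhibition at 5 µM, scaled per plate between neutral and stimulator controls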;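 also: PAF is a Pseudomonas aeruginosa culture filtrate used as stimulus; plate controls were PAF-stimulated DMSO wells for no effect and unstimulated DMSO wells for full effect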
# HIF-2a inh: blocks HIF-2a reporter activity. 786-0 RCC cells HIF-2a reporter, luciferase luminescence, overnight. inhibition, % at 18.8 µM. 0.72% of 360,000 active;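 active = inhibition of the luminescence signal of 40% or more relative to plate controls, in a single-dose primary screen at 18.75 µM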
# Starred values were filed as active, the others as inactive; nt = not tested or not shown.
SMILES,Shn3 3UTR inh,KKLEB tox,Peg3 promoter,TRPM1 prom inh,CF NFkB inh,HIF-2a inh
CCCC(=O)N(C1CC(C)C(C#N)(C#N)C1(C#N)C#N)N(C)C (configuration not stated),97*,1,107*,83*,11,86*
Cc1ccc(NC(=O)c2ccccc2NS(=O)(=O)c2ccc(Cl)s2)cc1,51,-48,39,12,60*,-74
CCN1CCN(c2ccc(S(=O)(=O)N3CCCCC3)cc2NC(=O)/C=C/c2ccc(Cl)cc2)CC1,-23,-9,85*,89*,8,-2
O=C(/C=C/c1ccc([N+](=O)[O-])cc1)c1cccs1,-17,7,-22,-34,14,-65
CC(C)(C)OC(=O)NCc1ccc(CNC(=O)c2nc[nH]c2C(=O)NCc2ccc(CNC(=O)OC(C)(C)C)cc2)cc1,87*,23,26,29,1,14
CC(NC(=O)COC(=O)c1cc(NS(=O)(=O)c2ccc(Cl)c([N+](=O)[O-])c2)ccc1O)C1CC2CCC1C2 (configuration not stated),-16,4,96*,4,-16,84*
CCNC(=O)C1(C)CCN(Cc2ccccc2-c2ccccc2)C1 (configuration not stated),-11,-2,-13,nt,-6,5
NC(=O)CC(NC(=O)c1cccc(Br)c1)c1ccc(N2CCN(c3ccccn3)CC2)c([N+](=O)[O-])c1 (configuration not stated),65,-14,18,-1,-19,81*
Cc1ccc(NC(=O)Nc2ccc3c(c2)OCO3)c(OC(F)F)c1,-75,-4,-305,-104,23,-241
C=C1CCC[C@]2(C)C[C@H]3OC(=O)C(CN[C@@H](C)c4ccccc4)[C@H]3CC12 (some centres not stated),18,4,1,-6,13,-12
CCOC(=O)c1c(NC(=O)COc2ccccc2C#N)sc2c1CC(C)(C)NC2(C)C,12,-22,29,53,12,10
O=C(Nc1cc(S(=O)(=O)N2CCCCC2)ccc1Cl)c1ccccc1NS(=O)(=O)c1ccc(F)cc1,71,-43,53*,15,66*,12
COc1ccc(-c2csc(NC(=O)CSc3nc4ccccc4c(=O)[nH]3)n2)cc1,-2,-33,-11,1,71*,-38
CCOC(=O)c1c(-c2ccccc2)oc2ccc(O)c(CN3CCN(C)CC3)c12,1,-4,54*,19,-6,-2
Cc1cccc(-c2ocnc2C(=O)Nc2ncc(C)s2)c1,-4,-5,-6,nt,17,-13
O=C(Cc1ccccc1)NNC(=O)Nc1cccc(Cl)c1,-4,-3,0,-3,20,23
CCOC(=O)c1c(C)n(C)c2ccc(OC)c(NC(=O)CN3CCSCC3)c12,19,7,77*,3,-5,-7
C[C@H]1CN([C@@H](C)CO)C(=O)CCCn2nncc2CO[C@H]1CN(C)C(=O)Nc1ccc2c(c1)OCO2,-19,-4,-1,nt,9,-27
CC(C)Cn1c(N)c(C(=O)CSc2n[nH]c(N)n2)c(=O)n(C)c1=O,-21,-10,5,9,6,2
COc1ccccc1C(c1c(N)n(C)c(=O)n(C)c1=O)C(C)[N+](=O)[O-] (configuration not stated),4,13,4,nt,-17,12
CCOc1ccccc1Nc1cc(C)nc2ccccc12,92*,-15,10,nt,9,19
COc1cc(CCC(=O)NNC(=O)c2cccc(Cl)c2)cc(OC)c1OC,-10,0,15,-9,5,8
O=S(=O)(c1ccccc1)N1CCN(S(=O)(=O)c2ccc(F)cc2)CC1,-13,-2,-5,-1,5,14
COc1ccc(-c2cc(C(=O)NCc3cccc(Cl)c3)[nH]n2)c(C)c1,-5,5,5,nt,-6,-20
CCOC(=O)c1c(NC(=O)CN2C(=O)C(=O)N(CC(C)C)C2=O)sc(C)c1CC,-23,-14,-11,-10,13,-2
SMILES,Shn3 3UTR inh,KKLEB tox,Peg3 promoter,TRPM1 prom inh,CF NFkB inh,HIF-2a inh
Cc1ccc(Nc2nc(NCc3ccco3)c3ccccc3n2)cc1,96*,-40,106*,-21,32,-130
O=C(CCSc1ccccc1)Nc1nc2c(s1)COc1ccccc1-2,0,-8,54*,32,-24,-10
COc1ccc(C(O)c2nc(-c3cccc(C(F)(F)F)c3)cs2)cc1 (configuration not stated),5,8,10,nt,-33,-10
CCOC(=O)c1[nH]c(C)c(C(=O)N2CCCC(Nc3ccc(C)c(C)c3)C2)c1C (configuration not stated),9,-4,0,5,7,-5
O=C(O)c1cc(Cl)n[nH]c1=O,8,11,0,nt,-11,0
Cc1ccccc1N1C(=O)CC(Sc2nnc(-c3ccccc3)o2)C1=O (configuration not stated),76,3,95*,10,39,-40
C/C=C(\C)C(=O)OC1[C@H](OC(C)=O)C2(CO)C(CC1(C)C)C1=CCC3C4(C)CCC(O[C@@H]5O[C@H](C(=O)O)[C@@H](O[C@@H]6O[C@H](CO)[C@@H](O)[C@H](O)[C@H]6O)[C@H](O)[C@H]5O[C@H]5O[C@H](CO)[C@@H](O)[C@H](O)[C@H]5O)[C@](C)(CO)C4CCC3(C)[C@]1(C)C[C@H]2O (some centres not stated),58,-89*,105*,98*,91*,93*
O=C(N/N=C/c1ccc([N+](=O)[O-])o1)c1sc2ccccc2c1Cl,20,8,40,78*,-31,35
COC(=O)c1cn(C(=O)OC)c2ccccc12,-10,1,-1,-11,-18,14
C=C1C(=O)O[C@H]2[C@H]1[C@@H](O)CC(=C)[C@@H]1CC(=O)[C@@H](C)[C@H]21,73,11,36,38,85*,26
COc1cccc(NC(=O)C2CCCN2C(=O)Nc2cccc(F)c2)c1 (configuration not stated),8,-5,67*,11,20,12
Cc1ccc(NC2=C/C(=N/S(=O)(=O)c3cccs3)c3ccccc3C2=O)cc1,97*,-70*,-88,105*,80*,-152
O=C(c1ccc2c(=O)n3c(nc2c1)CCC3)N1CCN(S(=O)(=O)c2cccc(F)c2)CC1,10,-2,15,2,14,13
CSCCC(NC(=O)c1ccccc1Br)C(=O)N1CCCCCCC1 (configuration not stated),4,-1,15,3,-4,8
CC(C)(C)OC(=O)NCCCCCc1cn(CC(=O)NCCCCCCCCCCC(=O)N2CCN(C(=O)OC(C)(C)C)CC2)nn1,81,-9,-75,17,11,-80
Cc1ccc(O)c(NC(=O)c2cc(-c3cccs3)on2)c1,-36,-9,-297,-113,18,-170
